# Compound activity from PubChem.
# This is a sample that favours compounds with a hit; in the whole collection about 11% have one here.
# PK Bst – pyruvate kinase (B. stearothermophilus) modulation; purified pyruvate kinase, luminescence ATP production; ribose 5-phosphate activator present at AC10; Potency, µM; AID 361; 1.2% of 51,000 active; in the data active means potency below about 11 µM; inconclusive means mostly about 12 µM to 25 µM;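 the screen sought inhibitors and activators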;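 further: scaled between full activation by ribose 5 phosphate and full inhibition by luteolin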
# HADH2 inh – blocks human hydroxyacyl-CoA dehydrogenase type II. 3.4% of 73,000 active. Potency, µM (highest dose often 57.1 µM), for inactives: top-dose activity change, negative = inhibition, hits mostly inhibitors. Q99714. recombinant HADH2, NADH fluorescence, beta-hydroxybutyryl-CoA; further: nearly all actives have a fitted effect of over 60% in size
# Target sequence (Q99714 whole entry, looked up, one chain of several): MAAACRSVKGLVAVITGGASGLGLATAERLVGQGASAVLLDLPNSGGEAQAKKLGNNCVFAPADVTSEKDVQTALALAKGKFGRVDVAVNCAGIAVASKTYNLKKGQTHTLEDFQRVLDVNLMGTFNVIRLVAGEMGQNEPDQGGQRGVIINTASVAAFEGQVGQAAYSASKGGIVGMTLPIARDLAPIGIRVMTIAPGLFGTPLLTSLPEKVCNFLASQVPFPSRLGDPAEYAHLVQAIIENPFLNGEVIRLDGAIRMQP
#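 20 nM HADH2 + cpd, 15 min RT; add 1 mM NAD+/90 uM beta-hydroxybutyryl-CoA; kinetic fluorescence 360/450 nm, 4 min. Tris-HCl pH 9.0, 0.01% Tween-20.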
# FLuc inh – blocks Photinus pyralis firefly luciferase activity; 2.2% of 72,000 active; Potency, µM (series often up to 57.1 µM), without a hit: top-dose activity change, negative = inhibition, usual class: inhibitors; purified firefly luciferase, luminescence, 8 min; P08659; further: nearly all actives have a fitted effect of over 40% in size
#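 Substrate buffer containing 10 uM ATP (pH 7.2 imidazole, Mg2+, KCl, detergent, BSA) is dispensed, compound pinned in, then luciferase/luciferin detector mix added. After 8 min at ambient temperature, light output is measured.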
# ERK AVP block – inhibitors of vasopressin-stimulated ERK signaling pathway; HEK293-V1b, vasopressin-stimulated pERK AlphaScreen; Potency, µM (series often up to 57.5 µM), for the others: at the top dose activity, negative = inhibition, most hits filed as inhibitors; 0.99% of 72,000 active; further: nearly all actives have a fitted effect of over 55% in size
#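 qHTS, compounds titrated on V1b-expressing HEK293 cells. Preincubation 30 min at 37C, vasopressin 25 nM for 5 min, lysis 10 min, bead incubation 5 hr at room temperature.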
# HSD17B inh – HSD17B dehydrogenase inhibition; Q99714; recombinant HSD17B10, NADH fluorescence kinetic; Potency, µM (titrated, usually from 57.1 µM), without a hit: at the top dose activity change, negative = inhibition, usual class: inhibitors; 7.6% of 75,000 active;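 further: the protocol describes HADH2 (HSD17B10) and not the HSD17B4 of the title; nearly all actives have a fitted effect of over 70% in size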
#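 Activity followed as NADH fluorescence increase (ex 360, em 450 nm) every 30 seconds for 4 min, using final 90 uM beta-hydroxybutyryl CoA and 1 mM NAD+. Recombinant His-tagged enzyme, 20 nM, pH 9.0 Tris buffer, 15 min compound preincubation.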
# 15-hLO inh – blocks human 15-lipoxygenase activity; P16050; purified 15hLO-1, xylenol orange hydroperoxide absorbance; Potency, µM (doses to about 57.1 µM), for the others: at the top dose activity change, negative = inhibition, most hits filed as inhibitors; 1.4% of 74,000 active; further: nearly all actives have a fitted effect of over 55% in size
#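 40 nM 15hLO-1 + cpd, 15 min RT; start w/ 50 uM AA (final), 6 min RT; stop/detect w/ 200 uM XO + 300 uM Fe(II) in 50 mM H2SO4, 30 min; A573/A405. Buffer 25 mM Hepes pH 7.5, 0.01% Triton X-100. No-enzyme wells as negative control.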
# Numbers without * were called inactive; i = inactive; ? = inconclusive; · = not tested or not shown; [ ] = remark or other dose. Unless noted, the call rests on the fitted dose curve; in most records, active means well fitted curve in the direction sought with a large enough effect; inconclusive means small, poorly fitted or top-dose-only effect, or another doubt; inactive means no such curve, though single readings can be large; an effect the other way counts as inactive or inconclusive. Unless noted, on the % scale 0 is the no-effect control and ±100 the full control effect; potency means the concentration at half of the fitted maximal effect.
SMILES,PK Bst,HADH2 inh,FLuc inh,ERK AVP block,HSD17B inh,15-hLO inh
COc1ccc(-c2cc(C(F)(F)F)nc(N3CCOCC3)n2)cc1OC,>57,-11%,-1%,29%,?,-8%
CC1(C)Cc2c(sc3c2c(=N)n(Cc2ccco2)c(=O)n3CC(=O)Nc2cccc(Cl)c2)CO1,>57,1%,0%,-21%,-17%,-4%
COc1cc(-c2nnn(CC#N)n2)ccc1OCc1ccccc1,·,-13%,-5%,38%,-26%,1%
Cn1cc(C(=O)NCCN2CCN(c3cccc(Cl)c3)CC2)c2c3ccccc3n(C)c2c1=O,>57,0%,2%,3%,1%,-2%
COc1cc(-c2oc3cc(O)ccc3c(=O)c2O)ccc1O,·,·,·,?,20µM*,13µM*
O=C1C=CC2=C3c4cc(O)c(O)cc4C[C@@]3(O)COC2=C1O,·,0.13µM*,-11%[11.4 µM],·,·,·
Cc1ccc2oc(=O)c3cc(C(=O)NCc4ccco4)sc3c2c1,·,2%,-1%,11%,25µM*,-15%
N#Cc1nc(-c2ccc(OCc3ccccc3)cc2)oc1N1CCOCC1,2*,?,6%,-27%,25µM*,-5%
Cc1ccn2cc(C(=O)Nc3ccc4c(c3)OCCO4)nc2c1,7*,9%,6.3µM*,?,2%,-3%
Cc1c(/C(O)=C2/C(=O)C(=O)N(CCN3CCOCC3)C2c2cccs2)cnn1-c1ccccc1 (stereo not given),·,-20%,13µM*,1%,-13%,-17%
Fc1cccc(Cl)c1/C=N\N=C1c2ccccc2-c2ccccc21,·,1%[11.4 µM],-1%[11.4 µM],-20%[11.5 µM],-4%[11.4 µM],-1%[11.4 µM]
COC(=O)C/C=C/C(C)C(OCc1cccc(Br)c1)C(C)C(OC)C1CCCCC1 (stereo not given),·,3%[11.4 µM],·,18%[11.5 µM],10%[11.4 µM],-1%[11.4 µM]
Cc1cc(Cl)ccc1Nc1sc(C(=O)c2cc3cc(Cl)ccc3o2)c(N)c1C#N,·,1%[11.4 µM],2%[11.4 µM],-9%[11.5 µM],6%[11.4 µM],-4%[11.4 µM]
COc1ccc(-c2nc(C#N)c(NCCCN(C)C)o2)cc1OC,·,32µM*,-9%,-26%,32µM*,15%
Cc1csc2ncc(C(=O)NCc3ccccn3)c(=O)n12,·,25µM*,1%,·,25µM*,7%
N#CCCn1c(=O)c(-c2cccs2)nc2cnc(Oc3ccccc3)nc21,·,4%,1%[11.4 µM],-14%,16µM*,-10%
COc1cc(OC)c2c(C)cc(=O)oc2c1,>57,4µM*,1%,3%,3.2µM*,-12%
CCCS(=O)(=O)c1c(S(=O)(=O)CCC)c2ccccn2c1C(=O)OC,·,-3%,-2%,-20%,?,-7%
CO[C@H]1COC(=O)[C@H](C)NC(=O)C/C=C\[C@@H](C)[C@H](OC)COC(=O)[C@@H](OCc2ccccc2)/C=C\[C@@H]1C,·,-8%[11.4 µM],-1%[11.4 µM],-4%[11.5 µM],7%[11.4 µM],11%[11.4 µM]
Cc1ccc2[nH]c(-c3ccccc3)c(CN3CCN(C)CC3)c(=O)c2c1,·,6%[11.4 µM],-2%,5%,3%,7%[11.4 µM]
COc1cccc(CNc2ccc(N3CCCCC3)cc2)c1OC,>57,-18%,?,20µM*,17%,2µM*
Cc1cnc(C(=O)Nc2cccc3cccnc23)cn1,>57,10%,0%,-4%,-16%,6%
C#CCCCCCCCCCCCC(O)CC(O)COC(C)=O (stereo not given),·,·,·,9%,-16%,-11%
OCC(O)C(O)[C@H](O[C@H]1OC(CO)C(O)C(O)C1O)[C@H](O)CO (stereo not given in full),·,·,·,0%,6%,-2%
CC1(C(=O)N(CC(=O)NC2CCCC2)Cc2ccco2)CC(=O)N=C2C=CC=CN21 (stereo not given),>57,25µM*,-2%,-14%,25µM*,-1%
SMILES,PK Bst,HADH2 inh,FLuc inh,ERK AVP block,HSD17B inh,15-hLO inh
CCOc1ccccc1C(=O)Nc1ccc2nc(N3CCN(c4ncccn4)CC3)cc(C)c2c1,>57,-23%,0%,-17%,-3%,-14%
O=C(CCSCc1ccccc1F)N1CCN(c2ccccn2)CC1,>57,9%,-2%,9%,40µM*,5%
CCOC(=O)c1c(C)oc2ccc(OCC(=O)C(C)(C)C)cc12,>26,·,-1%[25.5 µM],·,·,·
Cc1ccc2cc(C#N)c(N3CCCN(C(=O)C4CCCO4)CC3)nc2c1C (stereo not given),>57,-3%,3%,0%,32µM*,-9%
COc1ccc(NC(=O)N2CCn3c2nc2ccccc23)cc1,5.6*,3%,-4%,-17%,2%,3%
c1cncc(-c2nnc(-c3cccs3)o2)c1,>57,?,-1%,-12%,32µM*,10%
CC(C)c1ccc2oc(-c3cc(N)ccc3O)nc2c1,·,5%[11.4 µM],0.5µM*,15%,-20%,?
N#C[C@H]1CN[C@H](N)N[C@@H]1N,·,14%[11.4 µM],2%[11.4 µM],-12%[11.5 µM],2%[11.4 µM],0%[11.4 µM]
CC1(C)CC(=O)C2=C(C1)N(CCN1CCOCC1)C1=C(C(=O)CC(C)(C)C1)C2c1cccc(F)c1,>57,?,1%,-1%,32µM*,1%
COC(=O)c1cc(=O)nc2sc(-c3ccccc3)nn12,>57,-5%,1%,-10%,-21%,3%
O=C(CN1C(=O)c2ccccc2S1(=O)=O)N1CCN(c2ccccc2F)CC1,>57,0%,0%,-17%,11%,7%
Cc1ccc2c(c1)c1c(n2CC(O)Cn2c(C)nc3ccccc32)C(=O)CCC1 (stereo not given),·,14%,-4%,3%,32µM*,-2%
CC(=O)O[C@@H]1CC[C@]2(C)C(=C[C@@H]([C@@H]3C=C4C[C@@H](OC(C)=O)CC[C@]4(C)C4=C3[C@H]3C[C@@H]5O[C@@]6(CC[C@H](C)CO6)[C@@H](C)[C@@H]5[C@@]3(C)CC4)C3=C2CC[C@@]2(C)[C@H]4[C@@H](C)[C@]5(CC[C@H](C)CO5)O[C@@H]4C[C@H]32)C1,·,7%[11.4 µM],-1%[11.4 µM],16%[11.5 µM],-4%[11.4 µM],-18%[11.4 µM]
COc1ccc(-n2nc3ccccc3n2)cc1,·,5%,-11%,-10%,-6%,4%
Fc1ccccc1-c1nc(-c2ccccc2)no1,5.8*,7%,6.3µM*,34%,2%,-6%
O=C(Nc1ccc(Cl)cn1)c1cccc(F)c1,·,0%,?,18%,10%,-10%
Cc1ccc(S(=O)(=O)N(CC(=O)O)Cc2cccc(C)c2)cc1,·,13%,·,·,7%,-9%
Cc1nnc(SCC(=O)c2ccc(S(=O)(=O)N3CCOCC3)cc2)n1-c1ccccc1,>57,-16%,-4%,-3%,-12%,8%
